According to PubChem BioAssay (Tox21):
Active and inactive are the calls of the source. Entries that show only a call come without a potency. Calls come from the whole dose curve.

target: Estrogen receptor (Homo sapiens) (UniProt P03372); test: qHTS assay to identify small molecule agonists of the estrogen receptor alpha (ER-alpha) signaling pathway in the presence of an antagonist (AID 1259383); details: VM7Luc4E2 cells, ERE-luciferase, +ICI-182,780, 22 h; series mostly up to 92.4 µM; note: top concentration of the series differs between compounds; nearly all actives have a fitted effect of over 15% in size
Sequence (P03372 whole entry, looked up): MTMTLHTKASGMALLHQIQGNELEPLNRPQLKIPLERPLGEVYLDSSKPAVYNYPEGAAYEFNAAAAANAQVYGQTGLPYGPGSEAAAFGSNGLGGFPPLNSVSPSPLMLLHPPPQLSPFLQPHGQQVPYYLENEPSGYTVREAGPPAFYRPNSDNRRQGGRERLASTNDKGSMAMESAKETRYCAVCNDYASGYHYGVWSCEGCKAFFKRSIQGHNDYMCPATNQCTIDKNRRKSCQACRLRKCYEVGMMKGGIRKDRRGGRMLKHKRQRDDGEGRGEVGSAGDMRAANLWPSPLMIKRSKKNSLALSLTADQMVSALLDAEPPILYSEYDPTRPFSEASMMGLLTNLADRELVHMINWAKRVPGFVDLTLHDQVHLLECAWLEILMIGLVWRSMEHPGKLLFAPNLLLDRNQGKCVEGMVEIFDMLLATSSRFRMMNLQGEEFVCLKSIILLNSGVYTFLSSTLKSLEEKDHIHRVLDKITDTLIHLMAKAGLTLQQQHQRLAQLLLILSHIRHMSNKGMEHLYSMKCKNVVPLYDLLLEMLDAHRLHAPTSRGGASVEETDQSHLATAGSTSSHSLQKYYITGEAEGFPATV
From the text: National Center for Advancing Translational Sciences [NCATS] NIH Chemical Genomics Center [NCGC] U.S. Environmental Protection Agency [EPA] National Institutes of Environmental Health Sciences [NIEHS] National Toxicology Program [NTP] Assay overview: Estrogen receptor (ER), a member of nuclear hormone receptor plays an important role in development, metabolic homeostasis and reproduction. Two subtypes of ER, ER-alpha and ER-beta, have similar expression patterns with some uniqueness in both types. Endocrine disrupting chemicals (EDCs) and their interactions with steroid hormone receptors like ER causes disruption of normal endocrine function. Therefore, it is important to understand the effect of environmental chemicals in ER signaling pathway. For identifying ER agonists, VM7Luc4E2 cell line has been used in the current assay. VM7Luc4E2 cell line (provided by Denison MS, University of California) endogenously expresses full-length ER-alpha and is stably transfected with a plasmid containing four estrogen responsive elements (ERE) upstream of a luciferase reporter gene. This current screening for measuring luciferase reporter gene activity using VM7Luc4E2 cells against Tox21 10K library collection is a confirmation study on agonist mode screening in presence of ER-antagonist (ICI-182,780) at 10.0nM final concentration.
Assay Protocol Summary: VM7Luc4E2 cells were cultured in phenol red free assay medium containing 10% charcoal stripped FBS for 5 days prior to the assay. The cells were dispensed at 4,000 cells in 4uL of assay medium per well into white wall/solid-bottom 1536-well plates (Corning Life Sciences, Corning, NY) using a Multidrop Combi (Thermo Fisher Scientific Inc., Waltham, MA) dispenser. After the assay plates were incubated at 37C and 5% CO2 for 24hr, 1uL of 10.0nM (final concentration) ICI-182,780 or assay buffer was added using two separate tips of Flying Reagent Dispenser (FRD, Aurora Discovery, San Diego, CA). Then 23nL of compounds dissolved in DMSO at 15 concentrations and positive controls or DMSO only was transferred to the assay plates by a Pintool station (Wako, San Diego, CA). The assay plates were incubated at 37C and 5% CO2 for 22hr. For luciferase read, 4uL/well ONE-Glo reagent (Promega Corporation, Madison, WI) was added to each well using FRD and after 30min incubation at room temperature, luminescence signal was measured on ViewLux plate reader (PerkinElmer, Shelton, CT).

| Compound | Potency |
| --- | --- |
| C[C@]12C=CC(=O)C=C1CC[C@H]1[C@@H]3C[C@@H](O)[C@](O)(C(=O)CO)[C@@]3(C)C[C@H](O)[C@@]12F | inactive |
| CC(C)[N+](C)(CCOC(=O)C1c2ccccc2Oc2ccccc21)C(C)C | inactive |
| CCCCCC=O | inactive |
| Cc1ccc([N+](=O)[O-])c(C)c1 | inactive |
| NCCN | inactive |
| O=C(O)COCCN1CCN(C(c2ccccc2)c2ccc(Cl)cc2)CC1 (stereo not given) | inactive |
| CCCCCC1C(=O)CCC1CC(=O)OC (stereo not given) | inactive |
| CCCCCCCCCCCCCO | inactive |
| C/C=C/C(=O)N(CC)c1ccccc1C | inactive |
| CC(C)=CCO | inactive |
| CC(=O)Nc1ccc2c(c1)Cc1cc(NC(C)=O)ccc1-2 | inactive |
| CC(=O)O[C@]1(C(C)=O)CC[C@H]2[C@@H]3C=C(C)C4=CC(=O)CC[C@]4(C)[C@H]3CC[C@@]21C | inactive |
| COC(=O)c1ccc(C)cc1 | inactive |
| O=Cc1ccccc1C=O | inactive |
| CC(=O)OC(C)C | inactive |
| CC1(C)O[C@@H]2C[C@H]3[C@@H]4C[C@H](F)C5=CC(=O)C=C[C@]5(C)[C@@]4(F)[C@@H](O)C[C@]3(C)[C@]2(C(=O)CO)O1 | inactive |
| c1ccc2c(c1)ccc1ncccc12 | inactive |
| CCCCCCCCCCCCO | inactive |
| COc1ccc2nc(N)sc2c1 | inactive |
| CCO[Si](CCCNC(N)=O)(OCC)OCC | inactive |

| Compound | Potency |
| --- | --- |
| Nc1ccc(O)c(N)c1 | inactive |
| CCCN1C=CN(C)C1 | inactive |
| c1ccc2cc3ccccc3cc2c1 | inactive |
| Oc1c(Cl)ccc(Cl)c1Cl | inactive |
| CC(=O)Oc1ccc(C(c2ccc(OC(C)=O)cc2)c2ccccn2)cc1 | inactive |
| NCCS(=O)(=O)O | inactive |
| CCC(Cc1c(I)cc(I)c(N)c1I)C(=O)O (stereo not given) | inactive |
| Nc1ccc2c(c1)C(=O)c1ccccc1C2=O | inactive |
| O=S1(=O)CCCO1 | inactive |
| CCCCCCCC/C=C\CCCCCCCC(=O)O | inactive |
| C=CCNCC=C | inactive |
| CC(=O)Oc1c(C)c(C)c2c(c1C)CC[C@@](C)(CCC[C@H](C)CCC[C@H](C)CCCC(C)C)O2 | inactive |
| COc1cc([C@H]2Oc3cc([C@H]4Oc5cc(O)cc(O)c5C(=O)[C@@H]4O)ccc3O[C@@H]2CO)ccc1O | inactive |
| O=C1CCc2ccccc2O1 | inactive |
| [O-]/[N+](=N\O)c1ccccc1 | inactive |
| OCCNCCO | inactive |
| C=CN1CCCC1=O | inactive |
| Nc1cc(Cl)c(N)c(Cl)c1 | inactive |
| O=C(O)CCCC(=O)O | inactive |
| C=C1C[C@H]2[C@@H]3C=C(C)C4=CC(=O)CC[C@]4(C)[C@H]3CC[C@]2(C)[C@@]1(OC(C)=O)C(C)=O | inactive |
